# Results: PubChem BioAssay (Tox21)
# Records with an inconclusive call do not appear. Entries that show only a call come without a potency. The source holds several records for some structures; these can differ, active in one and inactive in another. The source made the active and inactive calls. Unless noted, calls follow the shape of the dose curve; as a rule, active = well fitted cell-killing curve with a large enough effect in the repeat runs (not every such curve was filed as active); inconclusive = weak or mixed curves, or effect the other way; inactive = no such curve, though single readings can be large or run the other way. Residues, ends and D or L forms follow the SMILES beside them.
# Assay: qHTS assay to identify small molecule antagonists of the estrogen related receptor signaling pathway with the pleiotropic PPARgamma coactivator (PGC) from Tox21 10K library - cell viability counter screen (AID 1224840); also: nearly all actives have a fitted effect of over 40% in size; also: potency is read from the fitted curve at half-maximal effect
# Conditions: PGC/ERR reporter cells viability, CellTiter-Fluor, 17.5 h; series mostly up to 92.4 µM
# In short: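 Compounds in DMSO, alongside positive and negative controls, were pinned onto PGC/ERR cells (2,000 per well). Exposure lasted 17.5 hours at 37 C, followed by a 30-minute CellTiter-Fluor incubation and fluorescence reading.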
row,SMILES,Potency
1,O=C(O)C(=O)O,inactive
2,Cn1c(=O)c2[nH]cnc2n(C)c1=O,inactive
3,CCCN(CCC)S(=O)(=O)c1ccc(C(=O)O)cc1,inactive
4,Nc1ccc(S(=O)(=O)Nc2nccs2)cc1,inactive
5,CCCC(O)C(CC)CO (centres undefined),inactive
6,Cc1ccc(O)cc1,inactive
7,COc1c2occc2cc2ccc(=O)oc12,inactive
8,NS(=O)(=O)c1cc(C(=O)O)c(NCc2ccco2)cc1Cl,inactive
9,Cn1cc[nH]c1=S,inactive
10,COC(=O)[C@H](Cc1ccccc1)NC(=O)[C@@H](N)CC(=O)O (H-Asp-Phe-OMe),inactive
11,c1ccc2[nH]ccc2c1,8.49 µM (active) and inactive
12,CCCC(CCC)C(=O)O,inactive
13,O=S(=O)(O)NC1CCCCC1,inactive
14,CC(=O)OCC(COC(C)=O)OC(C)=O,inactive
15,O=NO,inactive

# Assay: qHTS assay to identify small molecule antagonists of the estrogen related receptor signaling pathway with the pleiotropic PPARgamma coactivator (PGC) from Tox21 10K library (AID 1224841; call rule not given here; also: actives are mostly falling curves and most rising ones were filed inactive; nearly all actives have a fitted effect of over 50% in size; also: potency is read from the fitted curve at half-maximal effect)
# Conditions: PGC/ERR reporter cell line, ONE-Glo luciferase, 18 h; series mostly up to 92.4 µM
# In short: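 Compound exposure ran 18 hours at 37 C in PGC/ERR cells (2,000/well) that had first rested 6 hours in a 37 C/5% CO2 incubator. Luciferase activity was then detected with One-Glo after a 30-minute room-temperature step.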
row,SMILES,Potency
1,O=c1cc[nH]c(=S)[nH]1,inactive
2,CC(O)CO (centres undefined),inactive
3,Cc1cn([C@H]2C[C@H](N=[N+]=[N-])[C@@H](CO)O2)c(=O)[nH]c1=O,inactive
4,OC(Cn1cncn1)(Cn1cncn1)c1ccc(F)cc1F,inactive
5,Nc1ccc(O)c(C(=O)O)c1,inactive
6,CCCN(CCC)S(=O)(=O)c1ccc(C(=O)O)cc1,inactive
7,Nc1ccc(S(=O)(=O)Nc2nccs2)cc1,inactive
8,NS(=O)(=O)c1cc(C(=O)O)c(NCc2ccco2)cc1Cl,inactive
9,c1ccc2[nH]ccc2c1,2.69 µM (active) and inactive
10,CC(=O)OCC(COC(C)=O)OC(C)=O,inactive

# Assay: qHTS assay to identify small molecule agonists of the estrogen related receptor signaling pathway with the pleiotropic PPARgamma coactivator (PGC) from Tox21 10K library (AID 1224842; active = well fitted activation curve with a large enough effect in the repeat runs; also: nearly all actives have a fitted effect of over 15% in size)
# Conditions: PGC/ERR reporter cell line, luciferase ONE-Glo, 18 h; series mostly up to 92.4 µM
# In short: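 Luminescence from One-Glo (30 min, room temperature) measured after PGC/ERR cells had 18 h at 37 C with pinned compound (23 nL in DMSO). Cells had been seeded at 2,000 per well and pre-incubated 6 h.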
row,SMILES,Potency
1,O=c1cc[nH]c(=S)[nH]1,inactive
2,CC(O)CO (centres undefined),inactive
3,Cc1cn([C@H]2C[C@H](N=[N+]=[N-])[C@@H](CO)O2)c(=O)[nH]c1=O,inactive
4,Nc1ccc(O)c(C(=O)O)c1,inactive
5,CCCN(CCC)S(=O)(=O)c1ccc(C(=O)O)cc1,inactive
6,Nc1ccc(S(=O)(=O)Nc2nccs2)cc1,inactive
7,NS(=O)(=O)c1cc(C(=O)O)c(NCc2ccco2)cc1Cl,inactive
8,c1ccc2[nH]ccc2c1,inactive
9,CC(=O)OCC(COC(C)=O)OC(C)=O,inactive
